IL-1B inflam inh = blocks inflammasome-driven IL-1 beta release | activity change, % at 57.5 µM | THP-1 LPS/ATP IL-1B secretion, AlphaLISA, 16 h; active compounds read low | hit rate 4.7% among 360,000; in the data active = activity change below about -50%; inconclusive = mostly about -30% to -49%; note: % is set by controls: 0 for no effect and ±100 for the full control effect
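THP-1 cells pretreated 1 hr with compounds (up to 57.5 uM final), then stimulated with LPS (250 ng/mL final) plus ATP (1.25 mM final); secreted IL-1B measured by AlphaLISA after 16 hr, decreased signal indicating inhibition.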
ASM inhibitor = inhibitors of human secretory acid sphingomyelinase; P17405; placental ASM, HMU-PC fluorogenic substrate, 60 min; Potency, µM (doses to about 57.5 µM), for inactives: top-dose activity change, negative = inhibition, hits mostly inhibitors; hit rate 0.006% among 340,000; note: potency is the fitted concentration of half-maximal effect
Target sequence (P17405 47-631 limits assumed): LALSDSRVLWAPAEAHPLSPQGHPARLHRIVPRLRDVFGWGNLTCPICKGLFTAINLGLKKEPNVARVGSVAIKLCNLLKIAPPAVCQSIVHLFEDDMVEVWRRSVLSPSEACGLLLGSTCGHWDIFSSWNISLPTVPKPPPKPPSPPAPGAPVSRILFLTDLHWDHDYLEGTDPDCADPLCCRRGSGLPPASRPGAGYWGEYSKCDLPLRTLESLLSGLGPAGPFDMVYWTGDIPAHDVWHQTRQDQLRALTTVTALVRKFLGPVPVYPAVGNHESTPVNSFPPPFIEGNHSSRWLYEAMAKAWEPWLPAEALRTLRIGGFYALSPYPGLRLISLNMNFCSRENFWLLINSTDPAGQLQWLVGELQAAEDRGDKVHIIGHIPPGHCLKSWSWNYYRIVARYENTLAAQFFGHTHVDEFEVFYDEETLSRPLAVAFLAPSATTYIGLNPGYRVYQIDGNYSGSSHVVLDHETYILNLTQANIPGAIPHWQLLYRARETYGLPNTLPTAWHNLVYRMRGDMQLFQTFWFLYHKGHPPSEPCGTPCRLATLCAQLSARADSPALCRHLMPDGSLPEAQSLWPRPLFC
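Human placenta-derived ASM preincubated with compound 10 min at room temperature, then reacted with 9 uM (final) fluorogenic HMU-PC substrate for 60 min at 37 C. Stop solution raises pH to 10; fluorescence read at Ex 386/Em 447 nm.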
DT40 TDP1 CPT = DT40-hTDP1 cell growth loss with CPT; Potency, µM (series often up to 46.2 µM), for the others: at the top dose activity change, negative = growth inhibition, usual class: inhibitors; chicken DT40 Tdp1-/-;hTDP1 cells + 20 nM CPT, ATP luminescence, 48 h; hit rate 12% among 420,000; note: potency is the fitted concentration of half-maximal effect; % is set by controls: 0 for no effect and ±100 for the full control effect; nearly all actives have a fitted effect of over 55% in size
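Chicken DT40 Tdp1-/- cells complemented with human TDP1, 400 cells/well, exposed to compounds plus 20 nM camptothecin for at least 48 h at 37 C; viability read as ATP content by CellTiter-Glo luminescence.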
HepG2 tox = kills HepG2 cells in TGF-b inhibitor counter-screen | HepG2 CAGA-GFP viability, ATP luminescence, 18 h | Potency, µM (series often up to 46.1 µM), for inactives: at the highest dose activity change, negative = cytotoxicity, usual class: cytotoxic | hit rate 0.76% among 410,000 | AID 588856; note: potency is the fitted concentration of half-maximal effect
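CellTiter-Glo luminescence gave cytotoxicity after 18 hours at 37 degrees C. The cells were HepG2 CAGA-GFP in 1% FBS DMEM, stimulated with 500 pg/mL TGF-beta after compound addition. %Activity was normalised to no-cell wells (complete cell-killing) and DMSO (no toxicity), and curves were fitted and classified.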
TDP1 cell noCPT = qHTS for Inhibitors of human tyrosyl-DNA phosphodiesterase 1 (TDP1): qHTS in cells in absence of CPT. DT40 Tdp1-/- hTDP1 cells, no CPT, ATP luminescence, 48 h. Potency, µM (top dose mostly 46.2 µM), for inactives: top-dose activity change, negative = growth inhibition, actives largely listed as inhibitors. hit rate 15% among 420,000. AID 686978, 2013; note: potency is the fitted concentration of half-maximal effect; % is set by controls: 0 for no effect and ±100 for the full control effect; nearly all actives have a fitted effect of over 55% in size
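No-CPT arm: Tdp1-/-;hTDP1 DT40 cells (400/well) plus compounds, incubated ≥48 hr at 37 °C. Readout CellTiter-Glo luminescence.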
TGFb SMAD3 inh = inhibitors of TGF-b signaling; AID 588855; Potency, µM (highest dose often 46.1 µM), for inactives: at the highest dose activity, negative = inhibition, hits mostly inhibitors; hit rate 1.2% among 410,000; HepG2 CAGA-GFP TGF-b/SMAD3 reporter, GFP fluorescence, 18 h; TGF-beta stimulated, 500 pg/mL final; note: potency is the fitted concentration of half-maximal effect; % is set by controls: 0 for no effect and ±100 for the full control effect; nearly all actives have a fitted effect of over 65% in size
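Per well, imaged GFP fluorescence of HEPG2 CAGA-GFP cells gives the signal; cells get compound, then TGF-beta (500 pg/mL final), 18 h at 37 degrees C; %Activity versus -TGF-beta and +DMSO controls.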
Active calls of the source: *; u = inconclusive; x = no result shown; [ ] = remark or other dose. Only some compounds are listed: those with a hit (about 19% of all), similar ones and a draw of the others. Unless noted, calls come from the whole dose curve; as a rule, active = well fitted curve in the direction sought with a large enough effect; inconclusive = small, poorly fitted or top-dose-only effect, or another doubt; inactive = no such curve, though single readings can be large; an effect the other way counts as inactive or inconclusive.

SMILES	IL-1B inflam inh	ASM inhibitor	DT40 TDP1 CPT	HepG2 tox	TDP1 cell noCPT	TGFb SMAD3 inh
N#Cc1ccccc1OCC(=O)C1CC1	-6	1%	0%	-134%	-3%	0%
Cc1cccc(NC(=O)CN2CCN(C(=O)CN3C(=O)NC4(CCCCC4C)C3=O)CC2)c1C (stereo not given)	2	-1%	u	-4%	-27%	-13%
COc1cc(OC)nc(Oc2ccccc2C=O)n1	-16	-1%	u	-39%	u	-22%
CCc1cccc(C)c1NC(=O)CO/N=C(\C)c1cc2ccccc2o1	-2	x	18µM*	-29%	23µM*	-11%
CCOC(=O)c1sc(NC(=O)COc2ccccc2Cl)c(C(=O)OCC)c1C	x	x	-9%	-3%	u	4%
CC(C)(C)C1=CC(=O)C(N2CCOCC2)=CC1=O	35	-5%	7.3µM*	-1%	21µM*	1%
O=C1CC(c2cccc(O)c2)c2c(nc(SCc3ccccc3F)[nH]c2=O)N1 (stereo not given)	x	x	-12%	7.1µM*	-10%	-19%
COCC(O)Cn1ccnc1N=Nc1ccccc1 (stereo not given)	-17	x	-8%	-35%	-17%	5%
COc1ccc(C(=O)CSc2nc(C(C)(C)C)nc3ccccc23)cc1	4	-9%	u	-31%	21µM*	20µM*
CC(C)(C)OC(=O)C[C@@H]1C/C=C\C[C@H](CC(=O)N(CCO)Cc2ccccc2)C(=O)N2CCC[C@@H]2COC1=O	-5	2%	-21%	2%	-23%	-1%
Cn1cc(C(=O)NCCc2ccccc2)c(=O)c2cc(S(=O)(=O)N3CCCCC3)ccc21	x	x	19%	23%	-18%	-15%
CC(=O)N1CCN(C(=O)c2ccc(-n3c(C)ccc3C)cc2)CC1	-66*	-2%	u	-3%	-66%	-13%
Cc1ccc(CNC(=O)c2c(-c3ccccc3)sc3ccccc23)o1	-25	-2%	u	-15%	16µM*	u
COc1ccc(-c2nc(C(N)=O)c3[nH]c(=O)n(-c4cccc(Cl)c4)c3n2)cc1OC	11	11%	u	-112%	21µM*	u
COc1cc(C(=O)Nc2sc3c(c2C#N)CCCC3)c(Br)c(OC)c1OC	x	x	u	-14%	3.3µM*	-24%
CS(=O)(=O)c1ccc(Nc2nc(C(N)c3ccccc3Cl)cs2)cc1 (stereo not given)	24	x	u	-11%	u	u
O=C(c1ccccc1)N(c1ccccc1)c1ccccc1O	20	1%	15µM*	-16%	16µM*	-24%
Cc1ccc(CN(Cc2ccco2)C(=O)COc2ccc(C)c(C)c2)cc1	x	x	23µM*	-39%	16µM*	u
CCCc1ccc(OCc2ccc(C(=O)N/N=C/c3cccnc3)o2)cc1	26	-8%	-22%	-34%	-20%	-15%
O=C(NCCN1CCOCC1)c1c(O)nc2sccn2c1=O	-16	1%	-7%	2%	-30%	-1%
CCOC(=O)C1CCN(S(=O)(=O)c2ccc(OCC(=O)OC)cc2)CC1	-53*	0%	-7%	-6%	1%	0%
